# Measured values taken from PubChem BioAssay.
# “And” between values parts separate entries of the source, which are not always exact repeats. Identical values can stand only once. The source made the active and inactive calls.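 The calls were made as follows, unless noted: active = normalized viability below 100% at a tested concentration; inactive = the rest.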
# Key:
# [1] = drug combination growth inhibition, ovarian cancer – cell-based, oncology-focused library, rucaparib conditional, profiling panel (AID 1508598); details: patient-derived ovarian cancer cells, CellTiter-Glo viability, 144 h, stronger effect = lower value
# [2] = molecular target: NAD(+) hydrolase SARM1 (Homo sapiens) (UniProt Q6SZW1); test: blocking NAD cleavage by SARM1 SAM-TIR – cell lysate, NAD-Glo luminescence (AID 1508614;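 active = compound whose remaining NAD level is above about 45 nM, limit read from the data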;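 also: higher remaining NAD means stronger inhibition of SARM1 NADase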); details: SAM-TIR HEK293T lysate NADase, at 1 µM, stronger effect = higher value
# Chain of NAD(+) hydrolase SARM1 (Homo sapiens) (Q6SZW1 whole entry, looked up): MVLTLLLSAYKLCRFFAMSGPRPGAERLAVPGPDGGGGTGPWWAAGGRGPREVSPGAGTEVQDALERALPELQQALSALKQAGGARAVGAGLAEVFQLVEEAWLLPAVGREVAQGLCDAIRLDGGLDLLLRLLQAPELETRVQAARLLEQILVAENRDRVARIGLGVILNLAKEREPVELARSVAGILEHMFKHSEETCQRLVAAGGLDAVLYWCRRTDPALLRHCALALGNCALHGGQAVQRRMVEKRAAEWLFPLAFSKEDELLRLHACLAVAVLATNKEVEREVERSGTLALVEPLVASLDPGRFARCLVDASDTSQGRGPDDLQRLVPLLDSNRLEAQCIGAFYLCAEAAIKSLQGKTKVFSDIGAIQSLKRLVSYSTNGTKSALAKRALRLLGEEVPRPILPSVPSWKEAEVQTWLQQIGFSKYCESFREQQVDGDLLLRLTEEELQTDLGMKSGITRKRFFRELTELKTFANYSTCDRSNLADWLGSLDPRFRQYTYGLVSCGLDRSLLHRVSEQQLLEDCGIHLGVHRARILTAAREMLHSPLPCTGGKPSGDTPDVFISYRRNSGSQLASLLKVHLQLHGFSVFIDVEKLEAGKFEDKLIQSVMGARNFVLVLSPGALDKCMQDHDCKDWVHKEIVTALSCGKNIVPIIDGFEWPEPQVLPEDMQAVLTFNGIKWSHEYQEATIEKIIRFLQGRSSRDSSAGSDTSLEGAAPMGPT
# [3] = P. berghei load reduction in hepatocytes – cell-based, HepG2, luciferase luminescence, HepG2 viability, primary screen (AID 624349; in the data active = parasite load remaining mostly below about 12%, no sharp cut-off; inactive = mostly above about 10%;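 also: 100% = mean of DMSO negative control wells on the same plate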); details: P. berghei liver stage in HepG2, luciferase luminescence, concentration not given here; parasite load remaining: stronger effect = lower value; viability: measured here: HepG2 viability without parasites
# [4] = Wnt pathway potentiators raising nuclear beta-catenin – imaging, WNT3A-conditioned medium, mouse C2C12, NPC library, primary screen (AID 1117326; in the data active = nuclear beta-catenin stimulation mostly above about 4.2%, no sharp cut-off; inactive = mostly below about 10%); details: stronger effect = higher value
# [5] = stimulators of insulin release from INS-1E, primary screen, cell-based, 5 mM glucose, NPC library (AID 1117329;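 active = compound raises insulin release from rat beta cells at 5 mM glucose, no numeric limit stated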); details: rat INS-1E insulin secretion, at 10 µM, stronger effect = higher value
# [6] = growth inhibition of GSK3B-pretreated HCT116 cells – cell-based, CellTiter-Glo, 0.2 to 20 µM (AID 1117336;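 active = compounds lowering colon cancer cell viability after pretreatment blocking the GSK3B kinase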); details: HCT116 viability after GSK3B inhibitor, at 20 µM, stronger effect = higher value
# [7] = inhibition of endothelial tube formation, primary screen, imaging, VEGF stimulated, CD31 staining, tube area, NPC library (AID 1117340;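 active = compound that reduces growth-factor-driven endothelial tube area in a mixed cell culture, no cutoff stated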); details: VEGF-stimulated ADSC/ECFC co-culture, at 10 µM, stronger effect = higher value
# [8] = GLP1 release stimulators, primary, NCI-H716, NPC library (AID 1117341;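 active = compound raises GLP1 secretion from the human gut endocrine cells, with no numeric limit stated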); details: NCI-H716 cells, at 10 µM, stronger effect = higher value
# [9] = HCT116 colon cancer cell growth inhibition, primary screen, CellTiter-Glo luminescence, NPC library (AID 1117342;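 active = compounds that lower survival of HCT116 colon cancer cells in the luminescence readout, no numeric limit stated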); details: at 20 µM (top of the series)
# [10] = reduced SW480 viability measured with CellTiter-Glo, NPC library, primary (AID 1117343;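 active = compounds that lower viability of the colon cancer cells in the luminescence readout, with no numeric limit stated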); details: CellTiter-Glo luminescence; at 20 µM (top of the series) unless noted
# [11] = NPC library primary testing for decreased DLD-1 cell viability via CellTiter-Glo (AID 1117346;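 active = compounds that lower survival of DLD-1 colon cancer cells in the luminescence readout, no cutoff given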); details: DLD-1 viability, CellTiter-Glo luminescence; at 20 µM (top of the series)
# [12] = EMT-state selective cytotoxicity in co-culture – imaging, PC-3E GFP, TEM4-18 mCherry, primary screen (AID 1345086;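 active = compounds killing one labelled cell type while sparing the other, by normalised counts and ratio limits, not self-fluorescent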;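 as to all read-outs here: cells exposed to compound for 72 h before imaging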;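 as to red/green cell ratio (normalised): normalised mesenchymal count divided by normalised epithelial count so high means epithelial killing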); details: PC-3E GFP / TEM4-18 mCherry co-culture, imaging cell counts, at 1 µM; for red/green cell ratio (normalised): actives lie on both sides, counts scaled to control wells, 1 = unselective
# [13] = viability loss with induced miR-34 in A549 – imaging, A549 dox-inducible miR-34, nuclei and caspase counts, primary screen (AID 1347080;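 active = compounds whose cell count with miR-34 switched on is under 0.7 times the count with it off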); details: A549 miR-34 inducible, Hoechst nuclei count, 48 h
# [14] = MELAS cybrid and Rieske KO viability enhancers – cell-based, MELAS cybrids, Rieske KO mouse fibroblasts, CellTiter-Glo, primary screen (AID 1508586;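 active = mean z-score across replicates of 1.96 or higher in either the MELAS or the Rieske mutant cell line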;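 also: z relative to plate mean and SD of compound and empty wells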); details: low glucose
# [15] = measured here: epithelial PC-3E GFP cell survival
# [16] = measured here: mesenchymal TEM4-18 mCherry cell survival
# [17] = stronger effect = lower value, cell number ratio, induced over uninduced
# [18] = measured here: relative caspase fold change +Dox/-Dox
# [19] = measured here: total cells with miR-34 induction, stronger effect = lower value
# [20] = measured here: total cells without miR-34 induction
# [21] = MELAS cybrid survival, CellTiter-Glo 48 h, stronger effect = higher value
# [22] = Rieske KO mouse fibroblast survival, CellTiter-Glo 72 h
smiles,measurement,setting,value
Cc1nc(Nc2ncc(C(=O)Nc3c(C)cccc3Cl)s2)cc(N2CCN(CCO)CC2)n1,viability,"[1]; at 0.0195 µM, OCI-C5x cells, with rucaparib 10 µM, 100% = cells with rucaparib alone",77.4% (active)
same,viability,"[1]; at 0.0195 µM, OCI-C5x cells, without rucaparib",87.9% (active)
same,viability,"[1]; at 0.0195 µM, OCI-P5x cells, with rucaparib 20 µM, 100% = cells with rucaparib alone",27.3% (active)
same,viability,"[1]; at 0.0195 µM, OCI-P5x cells, without rucaparib",53.6% (active)
same,viability,"[1]; at 0.0781 µM, OCI-C5x cells, with rucaparib 10 µM, 100% = cells with rucaparib alone",68.4% (active)
same,viability,"[1]; at 0.0781 µM, OCI-C5x cells, without rucaparib",72.4% (active)
same,viability,"[1]; at 0.0781 µM, OCI-P5x cells, with rucaparib 20 µM, 100% = cells with rucaparib alone",17% (active)
same,viability,"[1]; at 0.0781 µM, OCI-P5x cells, without rucaparib",31.8% (active)
same,viability,"[1]; at 0.313 µM, OCI-C5x cells, with rucaparib 10 µM, 100% = cells with rucaparib alone",69.2% (active)
same,viability,"[1]; at 0.313 µM, OCI-C5x cells, without rucaparib",71.6% (active)
same,viability,"[1]; at 0.313 µM, OCI-P5x cells, with rucaparib 20 µM, 100% = cells with rucaparib alone",17% (active)
same,viability,"[1]; at 0.313 µM, OCI-P5x cells, without rucaparib",28.4% (active)
same,viability,"[1]; at 1.25 µM, OCI-C5x cells, with rucaparib 10 µM, 100% = cells with rucaparib alone",66.7% (active)
same,viability,"[1]; at 1.25 µM, OCI-C5x cells, without rucaparib",71.4% (active)
same,viability,"[1]; at 1.25 µM, OCI-P5x cells, with rucaparib 20 µM, 100% = cells with rucaparib alone",16.6% (active)
same,viability,"[1]; at 1.25 µM, OCI-P5x cells, without rucaparib",24.3% (active)
same,viability,"[1]; at 5 µM, OCI-C5x cells, with rucaparib 10 µM, 100% = cells with rucaparib alone",44.6% (active)
same,viability,"[1]; at 5 µM, OCI-C5x cells, without rucaparib",51.1% (active)
same,viability,"[1]; at 5 µM, OCI-P5x cells, with rucaparib 20 µM, 100% = cells with rucaparib alone",2.14% (active)
same,viability,"[1]; at 5 µM, OCI-P5x cells, without rucaparib",10.5% (active)
same,remaining NAD,[2],10 nM (inactive)
COc1ccc2[nH]c(S(=O)Cc3ncc(C)c(OC)c3C)nc2n1 (stereo not given),parasite load remaining,[3],0.57% (active)
same,viability,[3],93%
same,nuclear beta-catenin stimulation,[4]; at 10 µM,5.2% (inactive)
same,nuclear beta-catenin stimulation,"[4]; stimulation, at 2 µM",-0.9%
same,insulin secretion stimulation,[5],4.2% (inactive)
same,viability decrease,[6],16.5% (inactive)
same,tube area decrease,[7],14.1% (inactive)
same,GLP1 secretion stimulation,[8],4.6% (inactive)
same,inhibition of viability,[9],4.9% (inactive)
same,viability decrease (inhibition),[10],-1.6% (inactive)
same,viability decrease (inhibition),[11],4.3% (inactive)
same,red/green cell ratio (normalised),[12],1.06 (inactive)
same,normalised cell number,[12]; [15],1.01
same,normalised cell number,[12]; [16],1.07
same,fold change,[13]; [17],0.835 (inactive)
same,fold change,[13]; [18],1.32
same,cell count,[13]; [19],8340
same,cell count,[13]; [20],9990
same,z-score,[14]; [21],1.95 (inactive) and 1.02
same,z-score,[14]; [22],0.213 and 2.3
same,remaining NAD,[2],77 nM (active)
CCN(C)C(=O)Oc1cccc([C@H](C)N(C)C)c1,parasite load remaining,[3],32.3% (inactive)
same,viability,[3],99%
same,nuclear beta-catenin stimulation,[4]; at 10 µM,-0.2% (inactive)
same,nuclear beta-catenin stimulation,"[4]; stimulation, at 2 µM",0.4%
same,insulin secretion stimulation,[5],6.4% (inactive)
same,viability decrease,[6],5.7% (inactive)
same,tube area decrease,[7],-0.5% (inactive)
same,GLP1 secretion stimulation,[8],2.5% (inactive)
same,inhibition of viability,[9],25.9% (inactive)
same,viability decrease (inhibition),[10],17.2% (inactive)
same,viability decrease (inhibition),[11],0.2% (inactive)
same,red/green cell ratio (normalised),[12],1.13 (inactive)
same,normalised cell number,[12]; [15],1.24
same,normalised cell number,[12]; [16],1.4
same,fold change,[13]; [17],0.884 (inactive)
same,fold change,[13]; [18],1.13
same,cell count,[13]; [19],10100
same,cell count,[13]; [20],11400
same,z-score,[14]; [21],-0.629 (inactive) and -0.546 (inactive)
same,z-score,[14]; [22],-0.737 and -0.15
CC(S)C(=O)NCC(=O)O (stereo not given),nuclear beta-catenin stimulation,[4]; at 10 µM,-0.5% (inactive)
same,nuclear beta-catenin stimulation,"[4]; stimulation, at 2 µM",0.7%
same,insulin secretion stimulation,[5],-0.8% (inactive)
same,viability decrease,[6],-7.03% (inactive)
same,tube area decrease,[7],17.7% (inactive)
same,GLP1 secretion stimulation,[8],-1.7% (inactive)
same,inhibition of viability,[9],-7.95% (inactive)
same,viability decrease (inhibition),[10],46.8% (inactive)
same,viability decrease (inhibition),[11],0.37% (inactive)
same,red/green cell ratio (normalised),[12],0.9 (inactive)
same,normalised cell number,[12]; [15],1.06
same,normalised cell number,[12]; [16],0.94
same,fold change,[13]; [17],0.956 (inactive) and 0.886 (inactive)
same,fold change,[13]; [18],0.809 and 0.891
same,cell count,[13]; [19],8410 and 8420
same,cell count,[13]; [20],8800 and 9500
same,z-score,[14]; [21],-0.286 (inactive)
same,z-score,[14]; [22],0.558
same,remaining NAD,[2],10 nM (inactive)
O=C1Cc2cc(CCN3CCN(c4nsc5ccccc45)CC3)c(Cl)cc2N1,nuclear beta-catenin stimulation,[4]; at 10 µM,0.7% (inactive)
same,nuclear beta-catenin stimulation,"[4]; stimulation, at 2 µM",0.6%
same,insulin secretion stimulation,[5],0.65% (inactive)
same,viability decrease,[6],117% (active)
same,tube area decrease,[7],22.4% (inactive)
same,GLP1 secretion stimulation,[8],2.9% (inactive)
same,inhibition of viability,[9],124% (active)
same,viability decrease (inhibition),[10],91.1% (active)
same,viability decrease (inhibition),[11],101% (active)
same,red/green cell ratio (normalised),[12],0.94 (inactive)
same,normalised cell number,[12]; [15],1.17
same,normalised cell number,[12]; [16],1.1
same,fold change,[13]; [17],0.799 (inactive) and 0.929 (inactive) and 0.946 (inactive)
same,fold change,[13]; [18],1.72 and 0.693 and 2.86
same,cell count,[13]; [19],4490 and 6730 and 8460
same,cell count,[13]; [20],5620 and 7240 and 8940
same,z-score,[14]; [21],-0.541 (inactive) and 0.954 (inactive)
same,z-score,[14]; [22],1.41 and -0.174
same,remaining NAD,[2],10 nM (inactive)
